IMPase cell inh: qHTS Assay for Identifying the Cell-Membrane Permeable IMPase Inhibitors; Inositol monophosphatase 1 (Rattus norvegicus), P97697; CHO-M1 cells, IP1 accumulation, HTRF TR-FRET ratio; inhibition (IP1 accumulation), % at 46.1 µM; 120,000 tested, under 10 active; active = well fitted curve in the direction sought with a large enough effect in the signal ratio, not every such curve was filed as active; inconclusive = small, poorly fitted or top-dose-only effect, or a change in a side signal; inactive = no such curve, though single readings can be large or run the other way; the % refers to the signal ratio;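 also: cells stimulated with carbachol in lithium chloride buffer; plate controls were DMSO basal wells for no effect and reference inhibitor wells for full effect; higher means more IMPase inhibition seen as more IP1 and lower FRET ratio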
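The IP-One HTRF competitive assay in carbachol-stimulated CHO-M1 cells quantifies cellular IP1. Compounds spanned up to 46 uM final, and activity is expressed as AC50 from concentration-response fits of the ratio and donor data.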
IMPase Li inh: qHTS Assay for Identifying the Cell-Membrane Permeable IMPase Inhibitors: Potentiation with Lithium. hit rate 0.35% among 210,000. Potency, µM (titrated, usually from 59.4 µM), inactives show top-dose activity, negative = IMPase inhibition, actives largely listed as inhibitors. CHO-M1 cells, IP1 TR-FRET (IP-One), carbachol + lithium; active = well fitted inhibition curve with a large enough effect; inconclusive = small, poorly fitted or top-dose-only effect; inactive = no such curve, though single readings can be large or run the other way;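 also: IP1 builds up when IMPase is blocked and the TR-FRET signal falls; potency is read from the fitted curve at half-maximal effect; plate controls were basal vehicle for no effect and high inhibitor control for full effect; nearly all actives have a fitted effect of over 50% in size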
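Test compounds were applied to CHO-M1 cells previously cultured for 16–30 h at 2000 per well. A small lithium amount accompanied them; after 30 min at 37C, IP1 was quantified by TR-FRET.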
PNC assembly inh: High Content Assay for Compounds that inhibit the Assembly of the Perinucleolar Compartment. PC3M PTB-GFP, PNC prevalence imaging, 16 h; stronger effect = lower value. activity change (PNC), negative = inhibition, % at 10 µM. hit rate 3.1% among 140,000. AID 2417, 2010;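 active = readout at or below -70, meaning at least 70% loss of cells showing the perinucleolar compartment, a nuclear body marking cancer cells; inconclusive = readout between -30 and a set limit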;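 also: plate controls were DMSO wells for no effect and camptothecin positive control wells for full effect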
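PC3M cells stably expressing PTB-GFP, 750–1000 cells/well, treated 16 h at 37 °C with compound (23 nl of library stock), in duplicate. After paraformaldehyde fixation and Hoechst stain, imaged at 20x; PNC prevalence scored by image analysis.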
ALDH1A1 block: qHTS Assay for Inhibitors of Aldehyde Dehydrogenase 1 (ALDH1A1) | Aldehyde dehydrogenase 1A1 (Homo sapiens), P00352 | Purified ALDH1A1, NADH fluorescence, propionaldehyde substrate | Potency, µM (titrated, usually from 75.3 µM), inactives show top-dose activity, negative = inhibition, most hits filed as inhibitors | hit rate 7.3% among 220,000 | AID 1030, 2008;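 also: potency is read from the fitted curve at half-maximal effect; plate controls were no enzyme wells and a reference inhibitor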
Target sequence (P00352 whole entry, looked up): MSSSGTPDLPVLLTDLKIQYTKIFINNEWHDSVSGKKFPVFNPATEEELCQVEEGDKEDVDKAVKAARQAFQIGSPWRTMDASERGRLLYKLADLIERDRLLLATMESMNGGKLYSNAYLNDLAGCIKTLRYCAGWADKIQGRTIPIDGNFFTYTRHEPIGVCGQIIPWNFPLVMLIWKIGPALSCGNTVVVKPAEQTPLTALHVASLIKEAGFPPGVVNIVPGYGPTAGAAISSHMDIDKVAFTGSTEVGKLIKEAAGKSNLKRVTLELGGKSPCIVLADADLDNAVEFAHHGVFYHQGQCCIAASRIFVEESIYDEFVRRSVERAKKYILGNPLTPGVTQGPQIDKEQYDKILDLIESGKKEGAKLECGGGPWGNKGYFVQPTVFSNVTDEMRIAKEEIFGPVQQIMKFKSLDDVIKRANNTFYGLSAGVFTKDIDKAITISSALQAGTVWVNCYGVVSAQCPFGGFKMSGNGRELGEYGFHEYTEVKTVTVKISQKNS
HPGD inh: qHTS Assay for Inhibitors of HPGD (15-Hydroxyprostaglandin Dehydrogenase); 15-hydroxyprostaglandin dehydrogenase [NAD(+)] (Homo sapiens), P15428; purified HPGD, NADH fluorescence kinetic, PGE2 substrate; Potency, µM, without a hit: at the top dose activity change, negative = inhibition, most hits filed as inhibitors; hit rate 4.3% among 150,000; AID 894, 2007; also: potency is read from the fitted curve at half-maximal effect
Target sequence (P15428 whole entry, looked up): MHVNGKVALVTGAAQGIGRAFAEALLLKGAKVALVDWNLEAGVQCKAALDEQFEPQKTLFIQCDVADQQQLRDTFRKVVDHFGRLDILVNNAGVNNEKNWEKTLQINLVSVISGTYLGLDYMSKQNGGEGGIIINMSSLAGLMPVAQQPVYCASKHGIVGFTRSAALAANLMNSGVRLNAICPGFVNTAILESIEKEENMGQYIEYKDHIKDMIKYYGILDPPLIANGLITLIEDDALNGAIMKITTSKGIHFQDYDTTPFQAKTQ
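NADH formation kinetics: reaction with 30 uM PGE2 and 1 mM NAD+ (final), 20 nM enzyme, Tris-HCl pH 8 with Tween 20, after 15 min compound preincubation at room temperature. Fluorescence change, last versus first of five reads.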
Active calls of the source: *; u = inconclusive; x = not tested or not shown; [ ] = dose if it differs, or a comment. Only some compounds are listed: those with a hit (about 11% of all), similar ones and a draw of the others. Unless noted, calls follow the shape of the dose curve; as a rule, active = well fitted inhibition curve with a large enough effect (not every such curve was filed as active); inconclusive = small, poorly fitted or top-dose-only effect, or another doubt; inactive = no such curve, though single readings can be large or run the other way. Unless noted, % is scaled to controls: 0 for no effect and ±100 for the full control effect.

SMILES	IMPase cell inh	IMPase Li inh	PNC assembly inh	ALDH1A1 block	HPGD inh
CCNC(=S)NNC(=O)c1ccccc1OC(F)F	-1	12%[38.3 µM]	34	10%	-9%
CC1CN(CCOCCSc2ccccc2)CC(C)O1 (centres undefined)	x	11%	x	-4%	x
Cc1ncc(CSc2ccccc2N)c(CO)c1O	x	4%	x	1%[13.5 µM]	-13%
CC(Cl)C(=O)c1ccc2c(c1)CCN2C(=O)C1CC1 (centres undefined)	x	-3%	x	1.4µM*	x
O=[N+]([O-])c1ccc(Sc2nnnn2-c2ccccc2)nc1	x	24%	x	22µM*	x
CCCc1[nH]nc2c1C(c1cccnc1)C(C#N)=C(N)O2 (centres undefined)	0	x	-21	14µM*	-6%
Cc1cccc(NC(=S)N/N=C/c2c[nH]c3ccccc23)c1	x	-4%	-82*	9%	-20%
O=C(O)CC1S/C(=N/N=C/c2ccc(Br)cc2)N(c2ccccc2)C1=O (centres undefined)	x	2%	x	14µM*	x
CCOc1ccc(C(=O)Nc2cc(C)c3c(=O)oc4ccccc4c3n2)cc1	-3	13µM*	3	-6%	-16%
CCOC(=O)c1c(N2C(=O)C3C4C=CC(O4)C3C2=O)sc2c1CCCC2 (centres undefined)	2	-12%[38.3 µM]	-23	2.2µM*	16µM*
Cc1ccccc1N(CC(=O)NC1CCCC1)C(=O)C1(C)CC(=O)N=C2C=CC=CN21 (centres undefined)	x	-7%	-116*	u	u
CCCCc1ccc(CC(=O)O)cc1	4	-25%[38.3 µM]	u	14µM*	32µM*
c1csc(CNc2ncncc2-c2ccc3c(c2)OCO3)c1	x	15%	x	u	u
O=C(CN1CCN(CC(=O)Nc2ccccc2F)CC1)Nc1ccc2c(c1)OCCO2	x	8%	x	28µM*	x
CCCOc1ccc(C(=O)Nc2ccc3oc(-c4ccc(N(C)C)cc4)nc3c2)cc1	-15	x	x	x	x
C[C@@H](C1=C(CCN(C)C)Cc2ccccc21)c1ccccn1	17	36%	x	-3%	-14%
O=C(c1csnn1)N1CCC2(CC1)CN(c1ccccn1)C2	x	6%	x	u	u
O=C1NCCN(Cc2ccoc2)C1CC(=O)N(CCO)Cc1ccccc1 (centres undefined)	x	2%	x	4%	x
CCS(=O)(=O)N1CCN(c2ccc(Cl)cc2[N+](=O)[O-])CC1	-1	11%	-83*	0%	-16%
CCOc1ccc(NC(=O)CN2CCN(CC(=O)Nc3ccc(F)cc3)CC2)cc1	3	5%[38.3 µM]	-21	12µM*	-1%
Cc1cccc2cc(C3CC(c4ccco4)=NN3S(=O)(=O)c3ccccc3)c(Cl)nc12 (centres undefined)	x	7%	-91*	-6%	-10%
Cc1cc(Cl)ccc1NC(=O)CN(c1ccccc1Br)S(C)(=O)=O	-1	x	x	x	x
Cc1ccc(NC(=O)CSCc2ccco2)cc1	x	12%	x	22µM*	x
COc1cccc(Nc2nc(C)cc(C)c2C#N)c1	1	3%	-100*	5%	-22%
Cc1ccc(C(=O)N(Cc2nc(-c3ccc(C)cc3)no2)C(C)C)cc1	-1	2%[38.3 µM]	24	-4%	-15%
SMILES	IMPase cell inh	IMPase Li inh	PNC assembly inh	ALDH1A1 block	HPGD inh
Cn1c(Oc2ccc(Cl)cc2)nc2c1c(=O)n(Cc1ccc(F)cc1)c(=O)n2C	-2	x	x	x	x
C=CCN1C(=O)C(CC(=O)Nc2ccc(C)cc2)SC1=Nc1c(C)n(C)n(-c2ccccc2)c1=O (centres undefined)	-3	33%[38.3 µM]	11	2%	-5%
Cc1ccc(O)c(C(CC(=O)N2CCCC2)c2ccccc2)c1 (centres undefined)	x	7%	25	-7%	7.1µM*
CCN(CC)S(=O)(=O)c1cccc(-c2n[nH]c(=S)n2CC(C)C)c1	x	-8%	x	7.9µM*	x
COc1ccc(/C=C/C(=O)c2ccccc2)cc1Cn1nnc2ccccc21	-1	25%	34	u	16µM*
Cc1ccc(Cn2nc(C)c(NC(=O)CCCn3nc([N+](=O)[O-])c(Cl)c3C)c2C)cc1	0	7%	86	u	-3%
O=C(O)C(Cc1ccccc1)N1C(=O)c2ccccc2C1=O (centres undefined)	-4	-9%[38.3 µM]	-3	5%	0%
Cc1ccc(SCc2cc(=O)[nH]c(/N=C(\N)Nc3ccc(C)c(C)c3)n2)cc1	1	10%[38.3 µM]	23	8.9µM*	-14%
O=C(NCc1ccccc1)c1ccc2c(=O)n(CC3CCCO3)c(=S)[nH]c2c1 (centres undefined)	-2	-10%[38.3 µM]	21	2.8µM*	-5%
O=C(O)c1ccc(NCc2nc3ccccc3n2CCOc2ccccc2Cl)cc1	x	5%	x	2%	x
CCCNC(=S)N1CCC(C(=O)c2ccc3c(c2)OCCO3)CC1	x	0%	x	0%	x
O=c1c2cc(-c3ccccc3)sc2ncn1/N=C/c1ccco1	4	-1%[38.3 µM]	u	u	u
O=C(NCCO)C(O)C(O)C(=O)NCCO (centres undefined)	x	33%	x	18µM*	x
CC(C)c1ccc(C(=O)NC2=NCCS2)cc1	x	-6%	36	3%	-13%
CC1(C)CC(=O)c2sc(NC(=O)CN3CCCCC3)nc2C1	-1	4%[38.3 µM]	-7	20µM*	-20%
COc1cc2c(cc1OC)[C@H](C)N(CC1C(=O)O[C@@H]3C[C@@]4(C)CCC[C@H](C)[C@@]45OC5[C@H]13)CC2 (some centres undefined)	x	19%	x	-3%	-2%
CCN1C(=O)CC(C(=O)Nc2ccc(F)cc2)SC1=Nc1cccc(OC)c1 (centres undefined)	-7	6%[38.3 µM]	u	10µM*	-3%
CC1(C)CC(=O)C2=C(C1)N(c1cccc(Cl)c1)C(=O)NC2(C(F)(F)F)C(F)(F)F	x	-6%	-80*	-17%	-10%
Cc1c(Cl)cn2c(=O)cc(CN(C)Cc3nc4ccccc4c(=O)[nH]3)nc2c1Cl	x	5%	x	-4%	x
O=S(=O)(NC1CC2CCC1C2)c1ccc2c(c1)OCCO2 (centres undefined)	-2	-18%[38.3 µM]	11	u	-19%
CCOc1ccccc1N=c1oc2cc(O)ccc2cc1C(=O)NCC1CCCO1 (centres undefined)	13	21%[38.3 µM]	u	u	u
COCCn1nnnc1CN(CCc1ccccc1)Cc1cc2ccc(C)cc2[nH]c1=O	7	3%[38.3 µM]	u	4.5µM*	-4%
CC1=NN(c2ccccc2)C(=O)C1/C=C1\NC(=S)NC1=O (centres undefined)	x	2%	x	13µM*	x
Nc1nc(SCc2ccccc2)[nH]c(=O)c1-c1ccccc1	5	20%[38.3 µM]	-18	14µM*	-9%
O=C(/C=C/Nc1ccc(Br)cc1F)c1ccccc1	x	-3%	-18	u	-7%
C/C=C/C1=CC2=CC(=O)C(C)(OC(=O)c3c(C)cc(O)cc3O)C(=O)C2=CO1 (centres undefined)	x	-3%	x	u	-5%
NCCOc1ccc(C23CC4CC(CC(C4)C2)C3)cc1	x	-21%	x	22µM*	x
COC(=O)[C@H](Cc1ccccc1)NC(=O)O[C@H]1C(=O)c2cc(OC)ccc2O[C@@H]1c1ccc(OC)c(Br)c1	x	22%	x	4%	-4%
CCOC(=O)c1ccc(NC(=O)C(C)Sc2nc(O)c(-c3ccccc3)c(=O)[nH]2)cc1 (centres undefined)	x	8%	x	-6%	x
CCCOc1ccc(C2=NNC(=O)CC2)cc1	1	5%	18	-5%	-15%

Screening data from PubChem.
